Assay results reported in PubChem BioAssay AID492949 (National Center for Advancing Translational Sciences (NCATS), 2010).
Records with an inconclusive call do not appear. The source made the active and inactive calls. Calls come from the whole dose curve; as a rule, active = well fitted activation curve with a large enough effect; inconclusive = small, poorly fitted or top-dose-only effect; inactive = no such curve, though single readings can be large or run the other way.

Molecular target: Relaxin receptor 1 (Homo sapiens) (UniProt Q9HBX9)
Assay: qHTS Assay for Agonists of the Relaxin Receptor RXFP1: THP1 Hit Validation; note: nearly all actives have a fitted effect of over 60% in size
Procedure, shortened: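 EC50s come from Hill-equation fits of data normalized between buffer (basal) and 29 nM porcine relaxin (100%). cAMP was measured by competitive TR-FRET in lysates of RXFP1-transfected THP1 cells after 30 min compound exposure, with Ro 20174 present.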
Potency is the fitted concentration of half-maximal effect.

Chain of Relaxin receptor 1 (Homo sapiens) (Q9HBX9 whole entry, looked up): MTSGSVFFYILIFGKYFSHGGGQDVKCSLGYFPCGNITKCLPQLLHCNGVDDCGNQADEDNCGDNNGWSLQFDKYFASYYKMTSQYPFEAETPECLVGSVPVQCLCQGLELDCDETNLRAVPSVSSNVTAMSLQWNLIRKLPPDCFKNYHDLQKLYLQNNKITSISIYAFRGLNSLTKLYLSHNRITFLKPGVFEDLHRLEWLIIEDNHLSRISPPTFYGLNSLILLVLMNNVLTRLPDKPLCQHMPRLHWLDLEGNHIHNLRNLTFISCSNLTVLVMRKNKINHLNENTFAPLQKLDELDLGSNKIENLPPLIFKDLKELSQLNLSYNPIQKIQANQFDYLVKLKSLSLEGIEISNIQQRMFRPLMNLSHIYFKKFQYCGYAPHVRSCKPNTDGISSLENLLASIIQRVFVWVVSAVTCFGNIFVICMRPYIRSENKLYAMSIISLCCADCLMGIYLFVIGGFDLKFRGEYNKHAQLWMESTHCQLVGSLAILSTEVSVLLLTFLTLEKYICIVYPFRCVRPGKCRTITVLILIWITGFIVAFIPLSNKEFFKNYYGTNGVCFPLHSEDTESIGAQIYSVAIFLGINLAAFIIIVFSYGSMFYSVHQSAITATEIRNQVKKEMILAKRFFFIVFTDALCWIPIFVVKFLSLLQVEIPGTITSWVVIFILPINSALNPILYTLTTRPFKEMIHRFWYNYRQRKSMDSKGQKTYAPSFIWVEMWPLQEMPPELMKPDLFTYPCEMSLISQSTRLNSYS

| SMILES | Potency |
| --- | --- |
| Cc1ccc(-n2nnc3c(=O)n(CC(=O)NCC4CCCO4)cnc32)cc1 (stereo not given) | 15.5 µM (active) |
| O=C(O)CCNc1ccc(NCCC(=O)O)c2c1C(=O)c1ccccc1C2=O | inactive |
| CCn1c(=O)c2cc(C(=O)Nc3cccc(C(C)=O)c3)sc2c2ccccc21 | inactive |
| CC1(C)O[C@@H]2[C@H](O1)[C@@H](COS(=O)(=O)O)O[C@H]2n1cnc2c(N)ncnc21 | 5.48 µM (active) |
| CCCN(CCC)S(=O)(=O)c1cc(CN2C(=O)c3cccnc3C2=O)ccc1OC | 24.5 µM (active) |
| NS(=O)(=O)c1ccc(CCNC(=O)C2CCN(c3ncnc4c3nc3n4CCCCC3)CC2)cc1 | 27.5 µM (active) |
| CCCC(=O)Nc1ncnc2c1ncn2[C@@H]1O[C@@H]2COP(=O)(O)O[C@H]2[C@H]1OC(=O)CCC | 1.23 µM (active) |
| CC(C)C(=O)Nc1ccc(Nc2ccccc2)cc1 | inactive |
| COc1ccc(CC(=O)N/N=C/c2cccnc2)cc1OC | inactive |
| CCc1cc2c(=O)nc3n(c2s1)Cc1ccccc1/C3=C(/O)c1cccc([N+](=O)[O-])c1 | 0.87 µM (active) |
| CC(C)(C)C(=O)Nc1ccccc1C(=O)NCc1ccco1 | inactive |
| C[C@H](Cc1ccccc1)Nc1ncnc2c1ncn2[C@@H]1O[C@H](CO)[C@@H](O)[C@H]1O | inactive |
| COc1cccc(C(=O)CSc2nnc(-c3cc(OC)cc(OC)c3)o2)c1 | 12.3 µM (active) |
| CCOC(=O)CCCCC(=O)c1[nH]c(=O)[nH]c1CSc1nnc2c3cc(Br)ccc3n(C)c2n1 | 8.68 µM (active) |
| COc1ccc(Nc2ncc(C#N)c(N)n2)c(OC)c1 | inactive |
